From PubChem BioAssay (EPA / NIEHS)
Several values for one entry are separate records, joined by “and”; a condition that tells them apart may be missing. Equal values may be shown once. The source holds several records for some structures; these can differ, active in one and inactive in another. Activity calls are given as the source filed them. How the source made its calls: active means hit-call score of the fitted dose curve at least 0.9, where 1 is the maximum; inactive means score below 0.9.

What was measured:
Conditions in all cases: mRNA level, 48 h; actives raise or lower the signal
[1] = read-out: Alpha-fetoprotein (AFP) gene, AFP (gene 174); test: LTEA_HepaRG_AFP: Life Technologies and Expression Analysis (LTEA) Assay for Alpha-fetoprotein (AFP) gene using HepaRG (AID 2283472)
Description: It is a marker of Undifferentiated hepatocyte.Data from the assay component LTEA_HepaRG_AFP was analyzed into 1 endpoint. This assay endpoint, LTEA_HepaRG_AFP, was analyzed with bidirectional fitting relative to DMSO as the negative control and baseline of activity. Using a type of inducible reporter, measures of mRNA induction for gain or loss-of-signal activity can be used to understand regulation of transcription factor activity. To generalize the intended target to other relatable targets, this assay endpoint is annotated to the background measurement intended target family, where the subfamily is assay control.
A total of 1060 chemcials from the ToxCast library were tested in eight-point concentration-response experiments. Cell culture and cytotoxicity assays were conducted at Thermo Fisher Scientific's Custom Services facility (Madison, WI). A single lot of human HepaRG cells (Thermo Fisher Scientific, Frederick, MD) was used for the cell culture experiments. 96-well format collagen type I coated plates of human HepaRG cells were prepared using established methods. Briefly, cryopreserved HepaRG cells were thawed, plated at a density of approximately 100,000 cells/well in HepaRG Thaw, Plate, and General Purpose media (HPRG770, Thermo Fisher Scientific), and incubated for 48 hours. 0.5% DMSO was selected as vehicle control to balance the requisite need of DMSO in HepaRG cultures to maintain differentiation (for example, baseline metabolism, proportions of hepatocytes vs. cholangiocytes), while enabling further hepatic receptor pathway activation (for example, PXR and CAR) in response to chemical exposure. 48 hours after plating, the culture medium was replaced with HepaRG Serum-Free Incudtion Media. Cells were exposed to each test chemical in duplicate and maintained in CO2 incubators for another 48 hours. Chemical plates were thawed to room temperature and 200x concentrations of treatment groups were prepared. 8-point conentration-reponse curves were made with the highest exposure at 100 uM, followed by half-log dilutions, all in 0.5% DMSO. Each test plate contained variouse controls, induction positive controls (1mM phenobarbital), cytotoxicity positive controls ([…] aflatoxin B1), vehicle controls (0.5% DMSO), and total lysis controls (0.5% DMSO). Cell morphology images were taken using an Essen IncuCyte FLR automated microscope, with six 96-well plates imaged in about 24 minutes. Images were captured and exported and JPEG files. Spent culture media was transfered to black-well plates for the LDH assay, and remaining media was sorted at -80 C for later use. Cells were treated with RLT buffer and frozen until shipped for gene expression analysis. Total RNA was isolated from the cell suspension in 75 uL of Buffer RLT (Qiagen, Germantown, MD 20874) by Quintiles/Expression Analysis (Durham, NC) using a custom isolation procedure. Total RNA from each plate well was transferred to a preamplification plate. Fluidigm's 96.96 Dynamic ArrayTM (Fluidigm, Amsterdam, the Netherlands) technology was used for gene expression analyses by quantitative reverse transcription polymerase chain reaction (qRT-PCR, performed by Quintiles/Expression Analysis, Durham, NC)89. Standard TaqManTM Assays (Applied Biosystems/ThermoFisher Scientific, Foster City, CA) were used to assess the expression of 93 genes selected based on their selectivity and sensitivity to important hepatic receptors known to be modulated by environmental chemicals; importance in human hepatocyte functionality; and hepatotoxicity. Three "housekeeping" endogenous control genes were also included and used for normalization: actin beta (ACTB), Glyceraldehyde 3 phosphate dehydrogenase (GAPDH) and RNA Polymerase II Subunit A (POLR2A). qRT-PCR was conducted according to the manufacturer's protocol.

BCL2L11 (gene 10018) = test: LTEA_HepaRG_BCL2L11: Life Technologies and Expression Analysis (LTEA) Assay for Bcl-2 (BCL2L11) gene using HepaRG (AID 2283473)
Procedure, shortened: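 Differentiated human HepaRG cells in serum-free induction medium were exposed in duplicate for 48 h to eight concentrations (top 100 uM, half-log steps, 0.5% DMSO). BCL2L11 mRNA was quantified by TaqMan qRT-PCR, normalized to ACTB/GAPDH/POLR2A, bidirectional fit versus DMSO.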

[2] = read-out: Apolipoprotein A-V (APOA5) gene, APOA5 (gene 116519); test: LTEA_HepaRG_APOA5: Life Technologies and Expression Analysis (LTEA) Assay for Apolipoprotein A-V (APOA5) gene using HepaRG (AID 2283474)
Procedure, shortened: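 Differentiated human HepaRG cells were exposed in duplicate for 48 h to eight half-log concentrations from 100 uM in 0.5% DMSO. APOA5 mRNA was quantified by TaqMan qRT-PCR, normalized to ACTB, GAPDH and POLR2A, and fitted bidirectionally against DMSO.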

[3] = read-out: Apoptosis regulator Bcl-2 (Homo sapiens) (UniProt P10415); test: LTEA_HepaRG_BCL2: Life Technologies and Expression Analysis (LTEA) Assay for Bcl-2 gene using HepaRG (AID 2283475)
Procedure, shortened: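 Each chemical was tested in duplicate on HepaRG cultures held in serum-free induction medium for 48 h, highest concentration 100 uM with half-log dilutions. Transcript levels came from multiplexed qRT-PCR, normalised to housekeeping genes; activity was scored in either direction relative to DMSO.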

[4] = read-out: Bcl-2 (BID) gene, BID (gene 637); test: LTEA_HepaRG_BID: Life Technologies and Expression Analysis (LTEA) Assay for Bcl-2 (BID) gene using HepaRG (AID 2283476)
Procedure, shortened: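 Assay used HepaRG hepatic cells treated 48 h in serum-free medium with half-log dilutions from 100 uM. Endpoint: BID mRNA, qRT-PCR, normalized to ACTB/GAPDH/POLR2A.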

Caspase-3 (Homo sapiens) = Caspase-3 (Homo sapiens) (UniProt P42574); test: LTEA_HepaRG_CASP3: Life Technologies and Expression Analysis (LTEA) Assay for cysteine-aspartic acid protease (CASP3) using HepaRG (AID 2283477)
Sequence of Caspase-3 (Homo sapiens) (P42574 whole entry, looked up): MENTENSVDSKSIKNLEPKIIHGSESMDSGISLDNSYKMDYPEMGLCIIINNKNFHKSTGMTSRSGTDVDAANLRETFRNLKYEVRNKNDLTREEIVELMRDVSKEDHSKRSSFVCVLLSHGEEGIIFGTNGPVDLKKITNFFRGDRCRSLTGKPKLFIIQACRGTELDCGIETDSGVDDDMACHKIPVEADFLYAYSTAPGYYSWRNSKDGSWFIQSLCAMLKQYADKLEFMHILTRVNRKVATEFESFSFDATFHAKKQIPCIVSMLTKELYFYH
Procedure, shortened: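 Differentiated human HepaRG cells in serum-free induction medium were exposed 48 h to 8-point half-log concentrations from 100 uM (0.5% DMSO vehicle). CASP3 mRNA was measured by qRT-PCR, normalised to ACTB, GAPDH and POLR2A, with bidirectional fitting against DMSO.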

[5] = read-out: Cytochrome P450 (CYP24A1), CYP24A1 (gene 1591); test: LTEA_HepaRG_CYP24A1: Life Technologies and Expression Analysis (LTEA) Assay for Cytochrome P450 (CYP24A1) using HepaRG (AID 2283478)
Procedure, shortened: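 Differentiated HepaRG cells, pre-cultured 48 h, were exposed in duplicate for 48 h in serum-free induction medium to 8 half-log concentrations (top 100 uM, 0.5% DMSO). CYP24A1 mRNA was quantified by TaqMan qRT-PCR, normalized to ACTB/GAPDH/POLR2A, fitted bidirectionally versus DMSO.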

[6] = read-out: Cytochrome P450 (CYP1A2), CYP1A2 (gene 1544); test: LTEA_HepaRG_CYP1A2: Life Technologies and Expression Analysis (LTEA) Assay for Cytochrome P450 (CYP1A2) using HepaRG (AID 2283479)
Procedure, shortened: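 Differentiated human HepaRG cells in serum-free induction medium were exposed in duplicate for 48 h to 8-point half-log concentrations up to 100 uM in 0.5% DMSO. CYP1A2 mRNA measured by qRT-PCR, normalized to ACTB, GAPDH, POLR2A; bidirectional fit vs DMSO.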

[7] = read-out: cysteine-aspartic acid protease (CASP8), CASP8 (gene 841); test: LTEA_HepaRG_CASP8: Life Technologies and Expression Analysis (LTEA) Assay for cysteine-aspartic acid protease (CASP8) using HepaRG (AID 2283480)
Procedure, shortened: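 CASP8 transcript measured by TaqMan qRT-PCR with ACTB/GAPDH/POLR2A normalization, after 48 h chemical exposure of HepaRG cells in serum-free induction medium. Eight concentrations, top 100 uM, half-log steps, 0.5% DMSO vehicle; fits in both directions versus DMSO.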

[8] = read-out: Cytochrome P450 (CYP2B6), CYP2B6 (gene 1555); test: LTEA_HepaRG_CYP2B6: Life Technologies and Expression Analysis (LTEA) Assay for Cytochrome P450 (CYP2B6) using HepaRG (AID 2283481)
Procedure, shortened: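 Differentiated HepaRG cells, serum-free induction medium, exposed 48 h in duplicate to 8-point half-log concentrations from 100 uM in 0.5% DMSO. CYP2B6 mRNA by qRT-PCR, normalized to ACTB, GAPDH, POLR2A; bidirectional fit versus DMSO.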

Measured: AC50

Sequence of Apoptosis regulator Bcl-2 (Homo sapiens) (P10415 whole entry, looked up): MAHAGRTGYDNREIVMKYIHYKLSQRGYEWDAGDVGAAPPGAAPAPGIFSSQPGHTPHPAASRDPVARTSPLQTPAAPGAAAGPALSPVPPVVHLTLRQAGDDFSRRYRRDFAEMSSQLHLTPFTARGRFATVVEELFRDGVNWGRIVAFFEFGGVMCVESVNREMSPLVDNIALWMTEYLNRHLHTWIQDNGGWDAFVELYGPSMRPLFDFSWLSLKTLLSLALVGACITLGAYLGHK

C[C@]12CC[C@@H]3c4ccc(O)cc4CC[C@H]3[C@@H]1CC[C@@H]2O
active: [1] 50 µM | [2] 68 µM | [6] 79.5 µM | [8] 1.73 µM
inactive: BCL2L11 (gene 10018) | [3] | [4] | Caspase-3 (Homo sapiens) | [5] | [7]

CC/C(=C(\c1ccccc1)c1ccc(OCCN(C)C)cc1)c1ccccc1
inactive: BCL2L11 (gene 10018) | [2] | [3] | [4] | Caspase-3 (Homo sapiens) | [5] | [6] | [8]
active: [1] 22.4 µM and 27 µM | BCL2L11 (gene 10018) 74.6 µM | [4] 92.5 µM | Caspase-3 (Homo sapiens) 66.4 µM | [6] 11.9 µM | [7] 72.5 µM and 77.4 µM

C=C(C)C(N)=O
inactive: [1] | BCL2L11 (gene 10018) | [2] | [3] | [4] | Caspase-3 (Homo sapiens) | [5] | [6] | [7] | [8]

C#C[C@]1(O)CC[C@H]2[C@@H]3CCc4cc(O)ccc4[C@H]3CC[C@@]21C
inactive: [1] | [2] | [3] | [4] | Caspase-3 (Homo sapiens) | [5] | [6] | [7]
active: [8] 4.05 µM

CCCCOCCOCCO
inactive: [1] | BCL2L11 (gene 10018) | [2] | [3] | [4] | Caspase-3 (Homo sapiens) | [5] | [6] | [7] | [8]

O=C(c1ccc(OCCN2CCCCC2)cc1)c1c(-c2ccc(O)cc2)sc2cc(O)ccc12
inactive: [1] | BCL2L11 (gene 10018) | [2] | [3] | [4] | Caspase-3 (Homo sapiens) | [5] | [6]
active: [7] 73.3 µM | [8] 80.5 µM

COC(=O)c1ccc(C(=O)OC)cc1
inactive: [1] | BCL2L11 (gene 10018) | [2] | [3] | [4] | Caspase-3 (Homo sapiens) | [5] | [6] | [7] | [8]
